Test results reported in PubChem BioAssay (NCATS).
Records with an inconclusive call do not appear. Values without a mark were called inactive. The source made the active and inactive calls. Calls follow the shape of the dose curve; as a rule, active = well fitted curve in the direction sought with a large enough effect; inconclusive = small, poorly fitted or top-dose-only effect, or another doubt; inactive = no such curve, though single readings can be large or run the other way.

experiment: qHTS Assay for Identifying Gametocytocidal Compounds (AID 743244);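 as to max response: actives lower the fluorescent signal which means gametocytes are killed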; conditions: P. falciparum 3D7 stage III-V gametocytes, alamarBlue, 72 h; max response: stronger effect = lower value
In short: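 Compounds are pinned into medium, gametocytes (stage III–V, 3D7, 20,000 cells/well) added, and plates held 72 h at 37 °C in 5% CO2. AlamarBlue follows for 24 h before fluorescence reading.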
% is scaled to controls: 0 for no effect and ±100 for the full control effect; potency is read from the fitted curve at half-maximal effect.

| Compound | max response [%] | Potency |
| --- | --- | --- |
| CN1CCCN=C1/C=C/c1cccs1 | 3.61 |  |
| Cn1cc(S(C)=O)c(=O)c2ccc(F)cc21 (stereo unspecified) | -4.53 |  |
| C[C@]12CCC(=O)C=C1CC[C@@H]1[C@@H]2[C@@H](O)C[C@@]2(C)[C@H]1CC[C@]2(O)C(=O)COC(=O)CCC(=O)O | -22.1 |  |
| CCOC(=O)Cn1cccc1-c1nc(-c2ccc(OC)cc2)c(-c2ccc(OC)cc2)s1 | 9.5 |  |
| CCOC(=O)NNc1ccc(N(CC)CC(C)O)nn1 (stereo unspecified) | 0.172 |  |
| Nc1c(NC/C=C\COc2cc(CN3CCCCC3)ccn2)c(=O)c1=O | -0.695 |  |
| O=C(O)Cc1ccc(OCCNC[C@H](O)c2ccccc2)cc1 | -2.47 |  |
| Nc1ccc2cc3ccc(N)cc3nc2c1 |  | 12.6 µM (active) |
| CCNC(=O)NCCCOc1cccc(CN2CCCCC2)c1 | -8.1 |  |
| CCN1CCN(c2cc(-c3ccc(F)cc3)c3c(n2)CCCCCC3)CC1 | 9.24 |  |
| O=C(O)CNC(=O)CNC(=O)CNC(=O)CSC(=O)c1ccccc1 | 0.93 |  |
| Cc1cc2nc3ccc(=[N+](C)C)cc-3sc2cc1N |  | 6.31 µM (active) |
| O=P(O)(O)OCC(O)CO (stereo unspecified) | 11.3 |  |
| O=C(O)c1[nH]n(-c2ccc(S(=O)(=O)O)cc2)c(=O)c1N=Nc1ccc(S(=O)(=O)O)cc1 | -0.65 |  |
| CN1CCC(=C2c3ccccc3CCc3cccnc32)CC1 | 7.49 |  |
| CCOC(=O)OCC/C(SC(=O)OCC)=C(\C)N(C=O)Cc1cnc(C)nc1N | 11.2 |  |
